# Results reported in the supplement of paper PMC10338343.
# ± gives the standard deviation.
# System: EfPiwi piRISC loaded with L1MC piRNA (26 nt)
# Test: pre-steady-state target cleavage rate (min^-1); auxiliary factor: 500 nM Ephydatia muelleri Gtsf1; guide: L1MC piRNA 5'p-UAACUAAAUACUAUGCAAGCUGUAGG; MIWI and MILI are mouse PIWI proteins and EfPiwi is from a freshwater sponge; tags in brackets are library labels; higher = faster piRNA-guided slicing of the target
# Experimental: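 Cleave-'n-Seq: a library of target RNAs (target site in constant flanks) at […] was incubated with 1 nM active freshwater sponge Ephydatia fluviatilis Piwi piRISC (synthetic 5'-monophosphorylated piRNA guide) with or without 500 nM EmGtsf1 at 33 °C for 1 min to 16 h. Uncleaved targets were sequenced and the pooled three trials fitted to a burst-and-steady-state model to give the pre-steady-state cleavage rate (min^-1). Sequence is the target site only. Fits with R² ≤ 0 are excluded.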
row,Sequence,pre-steady-state target cleavage rate
1,UCCUGGUACUGCUUGCAUUGUAUUUAGUUA,0.00516 ± 0.0027
2,UCCUCGUACAGCUUGCAUAGUAUUAAGUUA,0.00547 ± 0.0018
3,UCCUGGAUGUGCAAGCAUAGUAUUUAGUUA,0.00427 ± 0.0022
4,UCCUGGAUCAGGUUGCAUAGAAUUUAGUUA,0.00305 ± 0.0023
5,UCCUGCUACAGCUUGCAUAGUAUUUUCUAA,0.00646 ± 0.0026
6,UCCUCGUACAGCUUGCAUAGUAAUUAGUUA,0.111 ± 0.033
7,UCCUCCUACAGCUAGCAUAGUAUUUAGUUA,0.0119 ± 0.0038
8,UCCUCCUACAGCUACCAUAGUAUUUAGUUA,0.00393 ± 0.0021
9,UCCUGGUACAGCUUGCAAAGUAUUUAGUUA,0.0101 ± 0.0035
10,UCCUGGAAGAGGUUGCAUAGUAUUUAGUUA,0.00538 ± 0.0032
11,UCCUGCUACUGCUUGCAUAGUAUUUACAAA,0.00262 ± 0.0024
12,UCCUGCUACAGCUUGCAUAGUUAUUUAGUUA,0.00578 ± 0.0032
13,UCCUGCUACAGCUUGCAUAGUAUUUACAAA,0.00255 ± 0.0022
14,UCCUGGAACAGCUACCAUAGUAUUUAGUUA,0.00309 ± 0.0026
15,UCCUGCUACAGCUUGCAUAGUAUAAAGAAA,0.00337 ± 0.0023
16,UCCUGGUACAGCUUCCAUAGUAUUUAGUUA,0.00258 ± 0.0017
17,UCCUCCUACACCUUGCAUAGUAUUUAGUAA,0.00625 ± 0.003
18,UCCUCCUACAGCUUGCAUAGUAUUUAGUCUA,0.00459 ± 0.0018
19,UCCUGCUACAGCUUGCAUAGAUUUUAGUAA,0.0033 ± 0.0022
20,UCCUGGAUCAGCAUGCUUAGUAUUUAGUUA,0.0112 ± 0.0042

row,Sequence,pre-steady-state target cleavage rate
1,UCCUCCUACAGCUUGCAUAGUAAUUAGAAA,0.00474 ± 0.0026
2,UCCUCCUACAGCUUGCAUAGUAUUUAGAAA,0.00581 ± 0.0024
3,UCCUGGAUCAGCUAGGAUAGUAUUUAGUUA,0.00257 ± 0.002
4,UCCUGCUACAGCUUGCAUAGUAAAAAGUAA,0.00322 ± 0.0027
5,UCCUGCUACAGCUAGCAUAGUAUUUAGAAA,0.00418 ± 0.0021
6,UCCUCCUACAGCUUGCAUAGUUUUUAGAUA,0.00341 ± 0.0022
7,UCCUGGUACAGCUUGCAUUGUAUUUAGAUA,0.00292 ± 0.0018
8,UCCUGCUACAGCCUUGCAUAGUAUUUAGUUA,0.0116 ± 0.0041
9,UCCUGGAUCAGCUUGCAUAGUAUUUAGUA,0.00808 ± 0.0034
10,UCCUGCUACAGUCUUGCAUAGUAUUUAGUUA,0.00684 ± 0.0025
11,UCCUGGAUCAUGCUUGCAUAGUAUUUAGUUA,0.0911 ± 0.025
12,UCCUGGAACAGCUUGCAAAGUAUUAAGUUA,0.00406 ± 0.003
13,UCCUGGAUCAGCUUGCAUAGUAUUUAUUA,0.0033 ± 0.0024
14,UCCUGGUACAGCUUGCAUAGUAUUUAGUGA,0.00447 ± 0.0018
15,UCCUGGUACAGCUAGCAUAGUAUUAAGUUA,0.00476 ± 0.0024
16,UCCUCCUACAGCUUGCAUACUAUUUACAAA,0.0038 ± 0.0031
17,UCCUCCUACAGCUUGCAUAGUAUUAACAAA,0.00454 ± 0.0033
18,UCCUGGAUGAGGUUGCAUAGUAAUUAGUUA,0.00522 ± 0.003
19,UCCUGCUACAGCUGGCAUAGUAUUUAGUUA,0.00937 ± 0.0024
20,UCCUGGAACAGCUUGCGUAGUAUUUAGUUA,0.00807 ± 0.0034
